Reference: PubChem BioAssay (Tox21)
Records with an inconclusive call do not appear. Activity calls are given as the source filed them. Unless noted, calls come from the whole dose curve; as a rule, active = well fitted curve in the direction sought with a large enough effect in the repeat runs; inconclusive = weak or mixed curves; inactive = no such curve, though single readings can be large; an effect the other way counts as inactive or inconclusive.

Assays:
[1] = qHTS assay for small molecule disruptors of the mitochondrial membrane potential (AID 720635); details: HepG2 mitochondrial membrane potential, Mito-MPS dye ratio; series mostly up to 83.2 µM; note: potency is the fitted concentration of half-maximal effect
In short: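 Mitochondrial membrane potential tracked with Mito-MPS dye, red aggregates (ex 540/em 590 nm) against green monomers (ex 490/em 535 nm). Compound treatment 1 hr at 37C, dye 30 min in HepG2.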

[2] = qHTS assay to test for compound auto fluorescence at 535 nm (green) in HepG2 cells (AID 720675); details: green autofluorescence 485/535 nm, 1 h; series mostly up to 46 µM
[3] = qHTS assay to test for compound auto fluorescence at 535 nm (green) in HEK293 cells (AID 720680); details: green autofluorescence 485/535 nm; series mostly up to 46 µM
[4] = qHTS assay to test for compound auto fluorescence at 590 nm (red) in HEK293 cell free culture (AID 720683); details: cell-free medium autofluorescence, Ex540/Em590 red; series mostly up to 46 µM
In short: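 Red-channel autofluorescence of compounds in culture medium (DMEM, 10% FBS), no cells, measured at 540/590 nm. Rose Bengal sodium is the reference fluorophore for equivalence.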

[5] = qHTS assay to test for compound auto fluorescence at 590 nm (red) in HepG2 cell free culture (AID 720684); details: cell-free medium autofluorescence, red 540/590 nm; series mostly up to 46 µM
In short: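 Plate contents were MEM with 10% FBS plus test compound or DMSO, no cells. Fluorescence was recorded with 540 nm excitation and 590 nm emission.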

[6] = qHTS assay to test for compound auto fluorescence at 460 nm (blue) in HepG2 cells (AID 720687); details: autofluorescence 405/460 nm, 1 h; series mostly up to 46 µM
In short: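 Blue-channel autofluorescence (Ex/Em 405/460 nm, triamterene-equivalent) was measured after 1 hr compound exposure at 37 C, 5% CO2. Cells were HepG2, plated overnight at 37 C in MEM plus 10% FBS.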

[7] = biological target: Glucocorticoid receptor (Homo sapiens) (UniProt P04150); assay: qHTS assay to identify small molecule agonists of the glucocorticoid receptor (GR) signaling pathway (AID 720691; active = well fitted activation curve with a large enough effect in the signal ratio in the repeat runs, not every such curve was filed as active; the % refers to the signal ratio); details: GR-bla HeLa, beta-lactamase reporter ratio, 18 h; series mostly up to 62.4 µM
In short: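 qHTS in GR-bla HeLa cells: 4 h settling at 37 C/5% CO2, 18 h compound incubation at 37 C, 2 h LiveBLAzer B/G FRET substrate at room temperature, fluorescence intensity measured.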

[8] = qHTS assay for identifying genotoxic compounds that show differential cytotoxicity against isogenic chicken DT40 cell lines with known DNA damage response pathways - Rad54/Ku70 mutant cell line (AID 743015); details: DT40 Rad54/Ku70 mutant viability, CellTiter-Glo, 40 h; series mostly up to 66.8 µM; note: nearly all actives have a fitted effect of over 60% in size
[9] = qHTS assay to identify small molecule antagonists of the androgen receptor (AR) signaling pathway - cell viability counter screen (AID 743033; note: nearly all actives have a fitted effect of over 45% in size); details: AR-bla HEK293 viability, CellTiter-Glo luminescence, 16 h; series mostly up to 58.5 µM
[10] = biological target: Estrogen receptor (Homo sapiens) (UniProt P03372); assay: qHTS assay to identify small molecule agonists of the estrogen receptor alpha (ER-alpha) signaling pathway (AID 743075; calls by dose curve;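 note: HEK293 GripTite cells with ER-alpha and UAS-driven beta-lactamase reporter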); details: HEK293 ER-alpha-UAS-bla, beta-lactamase FRET ratio, 18 h; series mostly up to 70.1 µM
[11] = biological target: Estrogen receptor (Homo sapiens) (UniProt P03372); assay: qHTS assay to identify small molecule agonists of the estrogen receptor alpha (ER-alpha) signaling pathway using the BG1 cell line (AID 743079); details: BG1Luc4E2 cells, ERE-luciferase agonist, 22 h; series mostly up to 70.3 µM; note: nearly all actives have a fitted effect of over 20% in size
[12] = qHTS assay to identify small molecule antagonists of the estrogen receptor alpha (ER-alpha) signaling pathway using the BG1 cell line (AID 743080; calls by dose curve;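 note: BG1 cells stimulated with 17beta-estradiol alongside compound; nearly all actives have a fitted effect of over 25% in size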); details: BG1Luc4E2 ERE-luciferase antagonist mode, luminescence; series mostly up to 70.3 µM
In short: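 Quantitative HTS on the Tox21 10K library: BG1 cells with endogenous ER-alpha and ERE-luciferase reporter, 17beta-estradiol stimulation, 21.5 h compound exposure, luminescence endpoint with parallel fluorescence cytotoxicity counter-read.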

[13] = biological target: Peroxisome proliferator-activated receptor gamma (Homo sapiens) (UniProt P37231); assay: qHTS assay to identify small molecule agonists of the peroxisome proliferator-activated receptor gamma (PPARg) signaling pathway (AID 743094; active = well fitted activation curve with a large enough effect in the signal ratio in the repeat runs, not every such curve was filed as active; the % refers to the signal ratio); details: HEK293H PPARg-UAS-bla, beta-lactamase FRET ratio, 17 h; series mostly up to 57 µM
In short: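 Compounds dissolved in DMSO were added to PPARg UAS-bla HEK293H cells for 17 h at 37C, and reporter expression was quantified by fluorescence intensity after 1 h with LiveBLAzer B/G FRET substrate.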

[14] = biological target: Nuclear receptor subfamily 1 group I member 2 (Homo sapiens) (UniProt O75469); assay: Human pregnane X receptor (PXR) activation by small molecules, qHTS assay (AID 1346985); details: DPX-2 HepG2 CYP3A4-luciferase, 24 h; series mostly up to 38.3 µM; note: nearly all actives have a fitted effect of over 40% in size
In short: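 DPX-2 cells (HepG2 co-transfected with a PXR response element and a CYP3A4-promoter luciferase construct) were seeded at 2,000 per well, rested 5 hr at 37C, then exposed to DMSO-dissolved compounds for 24 hr. Activation was read as luciferase luminescence.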

[15] = qHTS assay to test for compound auto fluorescence at 535 nm (green) in HepG2 cell free culture (AID 720686); details: Cell-free medium, green autofluorescence 485/535 nm; series mostly up to 46 µM
[16] = qHTS assay for identifying genotoxic compounds that show differential cytotoxicity against isogenic chicken DT40 cell lines with known DNA damage response pathways - wild type cell line (AID 743012); details: DT40 wild type chicken cells viability, CellTiter-Glo, 40 h; series mostly up to 68.4 µM; note: nearly all actives have a fitted effect of over 60% in size
In short: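 First, wild type DT40 cells were plated at 300 per well and equilibrated about 0.5 h at 37 C/5% CO2. Next, compounds in DMSO were added and exposure lasted 40 h. Finally, CellTiter-Glo was added for 30 min at room temperature and luminescence recorded.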

[17] = qHTS assay to identify small molecule antagonists of the thyroid receptor (TR) signaling pathway (AID 743065); details: GH3.TRE-Luc, T3-stimulated luciferase inhibition, 23.5 h; series mostly up to 70.3 µM; note: nearly all actives have a fitted effect of over 55% in size
In short: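 Antagonism measured as loss of luciferase signal in GH3 cells stably carrying a TRE-luciferase reporter, co-treated with compound and T3 (1 nM final) for 23.5 h at 37 C. Viability was read in the same well by CellTiter-Fluor.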

[18] = biological target: Aryl hydrocarbon receptor (Homo sapiens) (UniProt P35869); assay: qHTS assay to identify small molecule that activate the aryl hydrocarbon receptor (AhR) signaling pathway (AID 743085); details: HepG2 AhR-luc (HG2L7.5c1), luciferase, 24 h; series mostly up to 70.3 µM;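 note: HG2L7.5c1 human HepG2 liver cells with stably integrated DRE-driven firefly reporter; nearly all actives have a fitted effect of over 15% in size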
In short: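 Compounds were tested in HepG2 hepatocellular carcinoma cells harbouring a stably integrated luciferase gene under control of 20 DREs. Increased reporter signal after 24 h treatment at 37C was taken as AhR activation.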

[19] = qHTS assay to identify small molecule antagonists of the thyroid receptor (TR) signaling pathway - cell viability counter screen (AID 743064); details: GH3.TRE-Luc viability, CellTiter-Fluor, 24 h; series mostly up to 70.3 µM; note: nearly all actives have a fitted effect of over 50% in size
In short: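 Rat GH3 pituitary tumor cells stably expressing two TR response elements driving luciferase were plated, rested 4 h, then dosed with library compounds and T3 (1 nM final). After 23.5 h at 37 °C, CellTiter-Fluor was added for 30 min and fluorescence recorded.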

[20] = qHTS assay to test for compound auto fluorescence at 460 nm (blue) in HepG2 cell free culture (AID 720685); details: Cell-free culture medium, blue autofluorescence 405/460 nm; series mostly up to 46 µM
In short: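 Compound (23 nL) or DMSO pinned into cell-free MEM with 10% FBS; blue fluorescence read at 405/460 nm excitation/emission, expressed as auto-fluorescence equivalency to triamterene.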

Measured: Potency

Sequence of Peroxisome proliferator-activated receptor gamma (Homo sapiens) (P37231 whole entry, looked up): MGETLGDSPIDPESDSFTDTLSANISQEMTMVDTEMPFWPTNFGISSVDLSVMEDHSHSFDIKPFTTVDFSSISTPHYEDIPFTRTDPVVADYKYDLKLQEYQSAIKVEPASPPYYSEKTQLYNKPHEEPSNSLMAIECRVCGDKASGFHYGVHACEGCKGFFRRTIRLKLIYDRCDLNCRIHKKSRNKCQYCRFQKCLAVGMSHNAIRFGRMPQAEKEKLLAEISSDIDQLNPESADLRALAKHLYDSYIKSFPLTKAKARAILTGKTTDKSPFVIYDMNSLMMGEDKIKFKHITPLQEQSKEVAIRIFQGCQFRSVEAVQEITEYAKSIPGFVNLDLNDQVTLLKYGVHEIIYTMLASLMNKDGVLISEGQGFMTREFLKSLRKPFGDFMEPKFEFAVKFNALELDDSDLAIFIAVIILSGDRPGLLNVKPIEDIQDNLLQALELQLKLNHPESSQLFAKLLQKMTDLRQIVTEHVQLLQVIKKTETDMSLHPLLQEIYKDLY
Sequence of Estrogen receptor (Homo sapiens) (P03372 whole entry, looked up): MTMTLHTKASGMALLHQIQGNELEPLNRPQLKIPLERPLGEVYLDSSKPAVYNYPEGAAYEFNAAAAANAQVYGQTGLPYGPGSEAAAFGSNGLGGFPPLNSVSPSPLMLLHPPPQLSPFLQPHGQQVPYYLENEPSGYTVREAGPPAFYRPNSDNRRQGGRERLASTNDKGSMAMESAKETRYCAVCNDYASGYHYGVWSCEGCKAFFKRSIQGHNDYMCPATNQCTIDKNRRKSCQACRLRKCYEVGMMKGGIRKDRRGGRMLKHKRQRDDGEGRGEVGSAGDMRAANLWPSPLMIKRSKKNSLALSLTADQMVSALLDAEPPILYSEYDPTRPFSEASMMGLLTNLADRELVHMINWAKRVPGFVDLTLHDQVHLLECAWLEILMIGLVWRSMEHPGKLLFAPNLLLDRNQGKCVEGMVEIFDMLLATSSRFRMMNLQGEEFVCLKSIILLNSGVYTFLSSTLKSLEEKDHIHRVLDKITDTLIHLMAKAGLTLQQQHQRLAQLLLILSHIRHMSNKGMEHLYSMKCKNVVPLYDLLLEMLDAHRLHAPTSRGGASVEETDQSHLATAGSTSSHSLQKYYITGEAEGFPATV
Sequence of Aryl hydrocarbon receptor (Homo sapiens) (P35869 whole entry, looked up): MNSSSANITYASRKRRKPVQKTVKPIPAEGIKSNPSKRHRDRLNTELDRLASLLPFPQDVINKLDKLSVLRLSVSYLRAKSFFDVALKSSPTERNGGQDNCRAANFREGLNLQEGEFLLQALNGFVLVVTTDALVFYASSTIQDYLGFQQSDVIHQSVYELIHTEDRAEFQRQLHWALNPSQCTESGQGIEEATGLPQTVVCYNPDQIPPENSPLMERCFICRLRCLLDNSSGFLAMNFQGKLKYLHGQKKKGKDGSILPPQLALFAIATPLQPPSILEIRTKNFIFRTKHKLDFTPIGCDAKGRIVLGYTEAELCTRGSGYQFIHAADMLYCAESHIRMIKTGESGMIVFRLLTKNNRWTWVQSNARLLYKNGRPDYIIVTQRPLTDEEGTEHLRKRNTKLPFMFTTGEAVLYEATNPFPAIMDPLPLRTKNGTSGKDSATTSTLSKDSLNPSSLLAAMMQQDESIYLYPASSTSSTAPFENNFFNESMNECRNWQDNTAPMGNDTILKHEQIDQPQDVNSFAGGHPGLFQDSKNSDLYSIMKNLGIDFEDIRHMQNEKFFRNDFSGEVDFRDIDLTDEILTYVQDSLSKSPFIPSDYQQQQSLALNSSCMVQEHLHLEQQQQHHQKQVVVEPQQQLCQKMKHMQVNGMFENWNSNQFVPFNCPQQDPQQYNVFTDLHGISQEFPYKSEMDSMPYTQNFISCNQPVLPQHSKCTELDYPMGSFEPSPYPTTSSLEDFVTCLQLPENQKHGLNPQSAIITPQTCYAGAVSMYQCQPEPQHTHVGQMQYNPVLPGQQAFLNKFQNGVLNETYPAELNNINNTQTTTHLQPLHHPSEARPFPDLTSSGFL
Sequence of Glucocorticoid receptor (Homo sapiens) (P04150 whole entry, looked up): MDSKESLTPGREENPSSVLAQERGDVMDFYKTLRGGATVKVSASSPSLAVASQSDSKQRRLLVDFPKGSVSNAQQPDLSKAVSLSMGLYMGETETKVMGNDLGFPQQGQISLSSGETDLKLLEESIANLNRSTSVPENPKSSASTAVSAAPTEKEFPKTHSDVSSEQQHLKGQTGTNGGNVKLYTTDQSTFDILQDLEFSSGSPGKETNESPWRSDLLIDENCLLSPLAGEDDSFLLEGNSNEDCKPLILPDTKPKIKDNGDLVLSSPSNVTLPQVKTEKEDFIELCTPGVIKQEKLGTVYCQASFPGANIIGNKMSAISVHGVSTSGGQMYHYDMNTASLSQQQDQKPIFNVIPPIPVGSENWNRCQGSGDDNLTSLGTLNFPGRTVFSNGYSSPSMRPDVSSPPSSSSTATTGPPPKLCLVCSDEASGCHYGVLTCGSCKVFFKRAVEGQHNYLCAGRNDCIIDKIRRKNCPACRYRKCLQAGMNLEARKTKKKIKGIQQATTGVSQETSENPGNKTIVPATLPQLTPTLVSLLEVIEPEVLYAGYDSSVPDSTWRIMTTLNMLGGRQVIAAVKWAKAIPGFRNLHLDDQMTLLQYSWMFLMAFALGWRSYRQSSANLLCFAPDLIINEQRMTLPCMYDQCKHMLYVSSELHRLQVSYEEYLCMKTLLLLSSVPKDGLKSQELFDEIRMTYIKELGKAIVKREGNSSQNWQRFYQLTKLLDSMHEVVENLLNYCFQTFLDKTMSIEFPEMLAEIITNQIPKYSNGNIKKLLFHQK

COc1ccc2c(c1)C13CCCC[C@@H]1C(C2)N(C)CC3 (stereo partly drawn)
not listed: [15] | [16] | [17] | [18] | [19] | [20]
inactive: all other assays above

CC1(C)[C@H](C=C(Cl)Cl)[C@H]1C(=O)OCc1c(F)c(F)cc(F)c1F
active: [1] 22.1 µM
not listed: [13] | [19] | [20]
inactive: all other assays above

C[N+]1([O-])[C@@H]2CC[C@H]1CC(OC(=O)C(CO)c1ccccc1)C2 (stereo partly drawn)
not listed: [17] | [20]
inactive: all other assays above

CC(C)(O)[C@@H]1[C@H]2OC(=O)[C@@H]1[C@]1(O)C[C@H]3O[C@]34C(=O)O[C@H]2[C@]14C
inactive: [2] | [4] | [15] | [7] | [16] | [8] | [9] | [19] | [17] | [14]

CNc1ccc(C(=O)CC(O)CCC(C)C2OC(=O)CC(O)CC(=O)CC(O)CC(O)CC(O)CC(O)CC3(O)CC(O)C(C(=O)OC)C(CC(O[C@@H]4O[C@H](C)[C@@H](O)[C@H](N)[C@@H]4O)/C=C/C=C/C=C/C=C/C=C/C=C/C=C/C2C)O3)cc1 (stereo partly drawn)
active: [1] 16.8 µM
not listed: [5] | [6] | [8] | [13] | [16] | [17]
inactive: all other assays above

CCON=O
not listed: [11] | [16] | [18]
inactive: all other assays above

CC(=O)OC1CN2CCC1CC2 (stereo not drawn)
not listed: [1] | [13] | [16] | [18]
inactive: all other assays above

CCC(C)(S(=O)(=O)CC)S(=O)(=O)CC
not listed: [1] | [6] | [7] | [9] | [16] | [17] | [18]
inactive: all other assays above

C[N+]1(C)CCCCC1COC(=O)C(O)(c1ccccc1)c1ccccc1 (stereo not drawn)
not listed: [1] | [9] | [10] | [11] | [12] | [13] | [17] | [19]
inactive: all other assays above

O=C(C[C@@H]1NCCC[C@H]1O)Cn1cnc2cc(Br)c(Cl)cc2c1=O
not listed: [1] | [2] | [4] | [13] | [17] | [18] | [19]
inactive: all other assays above

C[N+]1([O-])[C@@H]2CC(OC(=O)[C@H](CO)c3ccccc3)C[C@H]1[C@@H]1O[C@@H]12 (stereo partly drawn)
not listed: [3] | [13]
inactive: all other assays above

O[C@H]1[C@H]2[C@H](O)CCCN2C[C@H]1O
not listed: [2] | [18]
inactive: all other assays above

O=C1CCO1
not listed: [5] | [18]
inactive: all other assays above
